Assay results: the supplement of paper PMC9694430
Where a name gives a salt, the structure may show the parent alone.

Assays:
Assay in all cases: thermal shift delta Tm vs DMSO control; higher = stronger stabilization (binding)
Settings in all cases: 12.5 µM; protein concentration 2 µM
LOC_OS01G01410-cb001 = test system: LOC_OS01G01410-cb001
Procedure, shortened: (§1)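 Rice kinase domain constructs were expressed in E. coli, purified, and tested by differential scanning fluorimetry with compound added in DMSO. Each well of a 96-well plate held 19.5 μl of 2 μM kinase in 100 mM potassium phosphate pH 7.5, 150 mM NaCl, 10% glycerol and 5 × SYPRO Orange, and fluorescence was read from 25°C to 95°C at 0.05°C/s. The melting temperature shift is the mean of triplicates, taken against protein with DMSO alone after Boltzmann fitting.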

LOC_OS01G02750-cb003 = test system: LOC_OS01G02750-cb003
Procedure, shortened: as §1

LOC_OS01G10900-cb004 = test system: LOC_OS01G10900-cb004
Procedure, shortened: as §1

LOC_OS01G13800-cb001 = test system: LOC_OS01G13800-cb001
Procedure, shortened: as §1

LOC_OS01G14860-cb001 = test system: LOC_OS01G14860-cb001
Procedure, shortened: as §1

LOC_OS01G21960-cb002 = test system: LOC_OS01G21960-cb002
Procedure, shortened: as §1

LOC_OS01G39600-cb002 = test system: LOC_OS01G39600-cb002
Procedure, shortened: as §1

LOC_OS01G48390-cb002 = test system: LOC_OS01G48390-cb002
Procedure, shortened: as §1

LOC_OS01G51400-cb002 = test system: LOC_OS01G51400-cb002
Procedure, shortened: as §1

LOC_OS01G52050-cb004 = test system: T1, LOC_OS01G52050-cb004
T1 sequence (whole entry): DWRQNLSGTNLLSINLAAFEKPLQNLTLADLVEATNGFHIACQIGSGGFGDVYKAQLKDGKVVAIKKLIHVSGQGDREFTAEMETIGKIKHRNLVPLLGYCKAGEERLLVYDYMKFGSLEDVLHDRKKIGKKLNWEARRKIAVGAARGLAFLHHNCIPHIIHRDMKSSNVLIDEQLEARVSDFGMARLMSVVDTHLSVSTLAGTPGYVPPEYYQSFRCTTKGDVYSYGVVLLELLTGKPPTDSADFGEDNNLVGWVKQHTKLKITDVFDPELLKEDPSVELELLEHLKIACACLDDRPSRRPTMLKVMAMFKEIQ
Procedure, shortened: as §1

LOC_OS01G57100-cb003 = test system: LOC_OS01G57100-cb003
Procedure, shortened: as §1

LOC_OS01G60330-cb001 = test system: LOC_OS01G60330-cb001
Procedure, shortened: as §1

LOC_OS01G60700-cb002 = test system: LOC_OS01G60700-cb002
Procedure, shortened: as §1

LOC_OS01G63280-cb003 = test system: LOC_OS01G63280-cb003
Procedure, shortened: as §1

LOC_OS01G67340-cb003 = test system: LOC_OS01G67340-cb003
Procedure, shortened: as §1

LOC_OS01G70970-cb002 = test system: LOC_OS01G70970-cb002
Procedure, shortened: as §1

LOC_OS02G07810-cb001 = test system: LOC_OS02G07810-cb001
Procedure, shortened: as §1

LOC_OS02G08530-cb003 = test system: LOC_OS02G08530-cb003
Procedure, shortened: as §1

LOC_OS02G14120-cb001 = test system: LOC_OS02G14120-cb001
Procedure, shortened: as §1

LOC_OS02G17970-cb001 = test system: LOC_OS02G17970-cb001
Procedure, shortened: as §1

Structure (SMILES) | thermal shift delta Tm (LOC_OS01G01410-cb001) | thermal shift delta Tm (LOC_OS01G02750-cb003) | thermal shift delta Tm (LOC_OS01G10900-cb004) | thermal shift delta Tm (LOC_OS01G13800-cb001) | thermal shift delta Tm (LOC_OS01G14860-cb001) | thermal shift delta Tm (LOC_OS01G21960-cb002) | thermal shift delta Tm (LOC_OS01G39600-cb002) | thermal shift delta Tm (LOC_OS01G48390-cb002) | thermal shift delta Tm (LOC_OS01G51400-cb002) | thermal shift delta Tm (LOC_OS01G52050-cb004) | thermal shift delta Tm (LOC_OS01G57100-cb003) | thermal shift delta Tm (LOC_OS01G60330-cb001) | thermal shift delta Tm (LOC_OS01G60700-cb002) | thermal shift delta Tm (LOC_OS01G63280-cb003) | thermal shift delta Tm (LOC_OS01G67340-cb003) | thermal shift delta Tm (LOC_OS01G70970-cb002) | thermal shift delta Tm (LOC_OS02G07810-cb001) | thermal shift delta Tm (LOC_OS02G08530-cb003) | thermal shift delta Tm (LOC_OS02G14120-cb001) | thermal shift delta Tm (LOC_OS02G17970-cb001)
COc1cc2nccc(Oc3ccc(NC(=O)c4cn(C(C)C)c(=O)n(-c5ccc(F)cc5)c4=O)cc3F)c2cc1OC | 0.17 °C | 1.65 °C | -0.15 °C | 0.61 °C | 0.98 °C | 0.2 °C | 0.41 °C | 0.32 °C | 0.13 °C | 4.45 °C | 0.85 °C | 0.41 °C | 0.47 °C | -0.09 °C | 0.68 °C | 0.8 °C | -0.36 °C | 0.66 °C | 8.24 °C | 1.66 °C
CNC(=O)c1cc(Oc2ccc(NC(=O)Nc3ccc(Cl)c(C(F)(F)F)c3)cc2)ccn1 [Sorafenib Tosylate] | 2.14 °C | 5.21 °C | 1.97 °C | 1.97 °C | 5.9 °C | 2.13 °C | 2.03 °C | 2.56 °C | 1.31 °C | 5.16 °C | 4.07 °C | 3.91 °C | 1.77 °C | 9.15 °C | 0.52 °C | 1.83 °C | 2.2 °C | 1.92 °C | 3.45 °C | 1.56 °C
N#Cc1ccc2[nH]c(O)c(-c3ccc(CN4CCOCC4)cn3)c2c1 | 0.79 °C | 1.84 °C | 0.41 °C | -0.53 °C | 6.12 °C | 0.79 °C | 1.95 °C | 1.33 °C | 0.34 °C | 0.44 °C | -0.18 °C | 0.88 °C | 1.33 °C | 0.3 °C | -0.02 °C | 0.56 °C | 0.82 °C | 1.04 °C | -0.04 °C | 0.51 °C
CC(C)c1ccc2oc3nc(N)c(C(=O)O)cc3c(=O)c2c1 [Amlexanox] | 0.99 °C | 0.05 °C | 0.62 °C | -0.62 °C | 0.4 °C | -0.2 °C | 2.5 °C | -0.03 °C | 0.2 °C | 1.26 °C | 1.39 °C | 3.07 °C | 0.37 °C | 0.05 °C | 0.99 °C | 4.3 °C | 0.24 °C | 1.49 °C | 0.32 °C | -0.09 °C
COc1cc2nccc(Oc3ccc(NC(=O)NC4CC4)c(Cl)c3)c2cc1C(N)=O [Lenvatinib (E7080)] | 1.14 °C | 1.17 °C | 0.52 °C | 0.29 °C | 0.28 °C | 0.62 °C | -0.02 °C | 0.47 °C | 0.04 °C | 0.33 °C | -0.21 °C | 1.52 °C | 1.38 °C | 0.36 °C | -0.21 °C | 0.67 °C | 0.65 °C | 1.11 °C | 0.02 °C | 0.27 °C
Cc1[nH]nc2ccc(-c3cncc(OC[C@@H](N)Cc4ccccc4)c3)cc12 | 0.54 °C | 2.26 °C | 0.37 °C | 0.21 °C | 4.96 °C | 3.58 °C | -0.73 °C | 1.02 °C | 0.06 °C | 2.3 °C | 1.88 °C | 0.68 °C | 1.01 °C | 0.26 °C | 1.12 °C | 0.36 °C | 1.05 °C | 2.68 °C | 3.18 °C | 0.41 °C
Cc1c(NC(=O)OC[C@@H]2COCCN2)cn2ncnc(Nc3ccc4c(cnn4Cc4cccc(F)c4)c3)c12 | 0.88 °C | -0.18 °C | 0.06 °C | 0.7 °C | 0.19 °C | 0.52 °C | 0.91 °C | 0.07 °C | 0.14 °C | 0.23 °C | 0.24 °C | 1.47 °C | 1.55 °C | 0.59 °C | -0.1 °C | 0.39 °C | 0.88 °C | 0.86 °C | 0.51 °C | 0.42 °C
Cn1cnc2c(F)c(Nc3ccc(Br)cc3Cl)c(C(=O)NOCCO)cc21 [Selumetinib (AZD6244)] | 0.81 °C | -0.16 °C | 0.43 °C | 0.45 °C | 0.22 °C | 0.07 °C | 0.25 °C | 1.04 °C | 0.36 °C | 0.08 °C | 0.72 °C | 0.77 °C | 1.13 °C | -0.08 °C | -0.85 °C | 0.48 °C | 0.62 °C | 0.39 °C | 0.1 °C | 0.19 °C
CC(C)NC[C@@H](C(=O)N1CCN(c2ncnc3c2[C@H](C)C[C@H]3O)CC1)c1ccc(Cl)cc1 [Ipatasertib (GDC-0068)] | 0.15 °C | 0.42 °C | 0.03 °C | 0.07 °C | 0.06 °C | 0.43 °C | 0.77 °C | -0.11 °C | 0.32 °C | 0.26 °C | 0.44 °C | 0.84 °C | 1.12 °C | 0.25 °C | 0.25 °C | 0.4 °C | 0.82 °C | 0.31 °C | -0.01 °C | 0.06 °C
CN1CC[C@H](c2c(O)cc(O)c3c(=O)cc(-c4ccccc4Cl)oc23)[C@H](O)C1 [Flavopiridol HCl] | 0.19 °C | 0.76 °C | 0.17 °C | 0.42 °C | 4.95 °C | 1.89 °C | 1.02 °C | 0.58 °C | 0.54 °C | 1.03 °C | 1.91 °C | 1.31 °C | 0.43 °C | 1.03 °C | 0.26 °C | 1.67 °C | 1.12 °C | 2.13 °C | 2.4 °C | 0.78 °C
CCCCCCCCCCCCCCCCCCOP(=O)([O-])OC1CC[N+](C)(C)CC1 [Perifosine (KRX-0401)] | -2.46 °C | -3.08 °C | -2.19 °C | -2.02 °C | -1.55 °C | -1.07 °C | -4.67 °C | -1.63 °C | -3.01 °C | -2.26 °C | -2.51 °C | -0.68 °C | -0.73 °C | -3.09 °C | -1.14 °C | -3.45 °C | -0.99 °C | -1.07 °C | -2.06 °C | -0.45 °C
CCCNC(=O)c1cn2ncnc(Nc3cc(C(=O)NC4CC4)ccc3C)c2c1C | 0.17 °C | 0.08 °C | -0.05 °C | -0.27 °C | 0.01 °C | -0.06 °C | 0.07 °C | -0.01 °C | 0.04 °C | 0.26 °C | 0.66 °C | 0.41 °C | 0.99 °C | 0.33 °C | 0.18 °C | 0.12 °C | 0.08 °C | 0.8 °C | 0.54 °C | -0.21 °C
Nc1ncc(-c2ccnc(Nc3ccncc3)n2)c(CC2CC2)n1 | 0.71 °C | 1.52 °C | 1.79 °C | 0.81 °C | 2.55 °C | 0.87 °C | 0.29 °C | 0.57 °C | 0.15 °C | 0.96 °C | 0.51 °C | 1.45 °C | 1.53 °C | 0.58 °C | 0.33 °C | 0.37 °C | 0.77 °C | 0.52 °C | 3.13 °C | 2.16 °C
